# Data reported in the supplement of paper PMC4466140.
# Legend:
# Assay in all cases: SPOT peptide array binding signal intensity (averaged, normalized) (arbitrary units (background-subtracted, floor 0; scale differs between SH3 domains)); higher = stronger binding of the SH3 domain to the peptide
# ScBbc1 = molecular target: ScBbc1
# Summary of the method: (§1)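 E. coli BL21(DE3) was used to express GST-fused SH3 domains from four yeast species, which were then purified on glutathione Sepharose. These were incubated at 10 μg/ml in TBS-based blocking buffer overnight at 4°C on cellulose membranes carrying synthetic 15-mer peptides, in which cysteines were replaced by serines. Binding signal is the replicate average of normalized, background-subtracted spot intensity, in arbitrary units that differ between domains.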
# ScBem1-D1 = molecular target: ScBem1-D1
# Summary of the method: as §1
# ScBzz1-D1 = molecular target: ScBzz1-D1
# Summary of the method: as §1
# ScBzz1-D2 = molecular target: ScBzz1-D2
# Summary of the method: as §1
# ScCyk3 = molecular target: ScCyk3
# Summary of the method: as §1
# ScFus1 = molecular target: ScFus1
# Summary of the method: as §1
# ScHof1 = molecular target: ScHof1
# Summary of the method: as §1
# ScHse1 = molecular target: ScHse1
# Summary of the method: as §1
# ScLsb1 = molecular target: ScLsb1
# Summary of the method: as §1
# ScLsb2 = molecular target: ScLsb2
# Summary of the method: as §1
# ScLsb3 = molecular target: ScLsb3
# Summary of the method: as §1
# ScLsb4 = molecular target: ScLsb4
# Summary of the method: as §1
# ScMyo3 = molecular target: ScMyo3
# Summary of the method: as §1
# ScMyo5 = molecular target: ScMyo5
# Summary of the method: as §1
# ScNbp2 = molecular target: ScNbp2
# Summary of the method: as §1
# ScPex13 = molecular target: ScPex13
# Summary of the method: as §1
# ScRvs167 = molecular target: ScRvs167
# Summary of the method: as §1
# ScSho1 = molecular target: ScSho1
# Summary of the method: as §1
# ScSla1-D1-D2 = molecular target: ScSla1-D1-D2
# Summary of the method: as §1
# ScSla1-D3 = molecular target: ScSla1-D3
# Summary of the method: as §1
# SpAbp1-D1 = molecular target: SpAbp1-D1
# Summary of the method: as §1
# SpBbc1 = molecular target: SpBbc1
# Summary of the method: as §1
# SpBzz1-D1 = molecular target: SpBzz1-D1
# Summary of the method: as §1
# SpBzz1-D2 = molecular target: SpBzz1-D2
# Summary of the method: as §1
# SpCyk3 = molecular target: SpCyk3
# Summary of the method: as §1
# SpHof1 = molecular target: SpHof1
# Summary of the method: as §1
# SpHof1-2 = molecular target: SpHof1-2
# Summary of the method: as §1
# SpHof1-3 = molecular target: SpHof1-3
# Summary of the method: as §1
# SpHse1 = molecular target: SpHse1
# Summary of the method: as §1
# SpLsb1 = molecular target: SpLsb1
# Summary of the method: as §1
# SpLsb4 = molecular target: SpLsb4
# Summary of the method: as §1
# SpMyo1 = molecular target: SpMyo1
# Summary of the method: as §1
# SpNbp2 = molecular target: SpNbp2
# Summary of the method: as §1
# SpPex13 = molecular target: SpPex13
# Summary of the method: as §1
# SpRvs167 = molecular target: SpRvs167
# Summary of the method: as §1
# SpSla1-D1-D2 = molecular target: SpSla1-D1-D2
# Summary of the method: as §1
# SpSla1-D3 = molecular target: SpSla1-D3
# Summary of the method: as §1
binder,measurement,setting,value
PSTMDFPKLPSFQNS,SPOT peptide array binding signal intensity,ScBbc1,≤ 0
same,SPOT peptide array binding signal intensity,ScBem1-D1,≤ 0
same,SPOT peptide array binding signal intensity,ScBzz1-D1,2
same,SPOT peptide array binding signal intensity,ScBzz1-D2,10.5
same,SPOT peptide array binding signal intensity,ScCyk3,5
same,SPOT peptide array binding signal intensity,ScFus1,414
same,SPOT peptide array binding signal intensity,ScHof1,88.2
same,SPOT peptide array binding signal intensity,ScHse1,130
same,SPOT peptide array binding signal intensity,ScLsb1,11
same,SPOT peptide array binding signal intensity,ScLsb2,≤ 0
same,SPOT peptide array binding signal intensity,ScLsb3,184
same,SPOT peptide array binding signal intensity,ScLsb4,140
same,SPOT peptide array binding signal intensity,ScMyo3,28.5
same,SPOT peptide array binding signal intensity,ScMyo5,10.5
same,SPOT peptide array binding signal intensity,ScNbp2,252
same,SPOT peptide array binding signal intensity,ScPex13,221
same,SPOT peptide array binding signal intensity,ScRvs167,11.3
same,SPOT peptide array binding signal intensity,ScSho1,528
same,SPOT peptide array binding signal intensity,ScSla1-D1-D2,60
same,SPOT peptide array binding signal intensity,ScSla1-D3,290
same,SPOT peptide array binding signal intensity,SpAbp1-D1,≤ 0
same,SPOT peptide array binding signal intensity,SpBbc1,≤ 0
same,SPOT peptide array binding signal intensity,SpBzz1-D1,205
same,SPOT peptide array binding signal intensity,SpBzz1-D2,10.5
same,SPOT peptide array binding signal intensity,SpCyk3,1
same,SPOT peptide array binding signal intensity,SpHof1,30.2
same,SPOT peptide array binding signal intensity,SpHof1-2,72.2
same,SPOT peptide array binding signal intensity,SpHof1-3,18
same,SPOT peptide array binding signal intensity,SpHse1,289
same,SPOT peptide array binding signal intensity,SpLsb1,≤ 0
same,SPOT peptide array binding signal intensity,SpLsb4,658
same,SPOT peptide array binding signal intensity,SpMyo1,91.5
same,SPOT peptide array binding signal intensity,SpNbp2,130
same,SPOT peptide array binding signal intensity,SpPex13,38
same,SPOT peptide array binding signal intensity,SpRvs167,59
same,SPOT peptide array binding signal intensity,SpSla1-D1-D2,4
same,SPOT peptide array binding signal intensity,SpSla1-D3,133
